Reference: PubChem BioAssay (NCATS)
Records with an inconclusive call do not appear. Activity calls are given as the source filed them. Calls follow the shape of the dose curve; as a rule, active = well fitted inhibition curve with a large enough effect; inconclusive = small, poorly fitted or top-dose-only effect; inactive = flat fitted curve, though single readings scatter.

Key:
Assay in all cases: Cytotoxic Profiling of Annotated Libraries Using Quantitative High-Throughput Screening (AID 1296008); also: nearly all actives have a fitted effect of over 60% in size
Details in all cases: Five cell lines viability, CellTiter-Glo ATP luminescence, 48-72 h; max response: stronger effect = lower value
HEK293 = tested on: HEK293
Outline: (§1)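 Cells exposed to compounds for 48 or 72 hr at 37 degrees Celsius. Viability read as ATP-coupled luminescence with CellTiter-Glo after 10 min at room temperature.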

HaCat = tested on: HaCat
Outline: as §1

KB-3-1 = tested on: KB-3-1
Outline: as §1

NIH3T3 = tested on: NIH3T3
Outline: as §1
% is scaled to controls: 0 for no effect and ±100 for the full control effect; potency is read from the fitted curve at half-maximal effect.

CC1=CC2C(CC1OC1OC(CO)C(O)C(O)C1O)C(C)CC(=O)C2C(C)C (stereo not given)
inactive: max response (HEK293) -0.187% | max response (HaCat) -4.3% | outcome (KB-3-1) | max response (NIH3T3) 1.5%

CC(=O)O[C@@H]1c2c3c(cc(O)c2C(=O)O[C@@H]1C)O[C@@]1(C)[C@@H](O)C[C@H]2C(C)(C)C(=O)C=C[C@]2(C)[C@@H]1C3
inactive: max response (HEK293) -27.5% | max response (HaCat) 3.68% | outcome (KB-3-1) | max response (NIH3T3) -3.36%

C=C1C(=O)O[C@@H]2/C=C(\C)C(=O)/C=C/[C@](C)(O)C[C@@H](OC(=O)C(C)C)[C@@H]12
active: Potency (HEK293) 0.805 µM | Potency (HaCat) 2.02 µM | Potency (KB-3-1) 7.18 µM | Potency (NIH3T3) 2.55 µM

O=C(c1ccc2nccnc2c1)N1CCCCC1
inactive: max response (HEK293) -81.1% | max response (HaCat) -44.6% | outcome (KB-3-1) | max response (NIH3T3) -40.7%

CC(=O)O[C@@H](CO[C@@H]1O[C@H](CO)[C@H](O)[C@H](O)[C@H]1O)[C@]1(C)C=C2CC[C@@H]3C(C)(C)[C@@H](O)CC[C@@]3(C)[C@@H]2CC1
inactive: max response (HEK293) -1.31% | max response (HaCat) 2.2% | max response (KB-3-1) 2.92% | max response (NIH3T3) 4.41%

CC1(C)CCCC2(C)C=C(C(=O)O)C(O)CC12 (stereo not given)
inactive: max response (HEK293) -6.67% | max response (HaCat) -0.18% | max response (KB-3-1) 1.72% | max response (NIH3T3) 1.16%

COc1cccc2cc3c(c(O[C@@H]4O[C@H](CO[C@@H]5O[C@H](CO)[C@@H](O)[C@H](O)[C@H]5O)[C@@H](O)[C@H](O)[C@H]4O)c12)C(C)OC3=O (stereo not given in full)
inactive: max response (HEK293) 2.15% | max response (HaCat) -3.49% | max response (KB-3-1) 9.17% | max response (NIH3T3) 0.0764%

C[C@@H]1[C@H]2[C@H](O[C@@H]3O[C@H](CO)[C@@H](O)[C@H](O)[C@H]3O)OC=C(C(=O)O)[C@H]2C[C@@H]1O
inactive: max response (HEK293) -5.11% | max response (HaCat) -4.56% | max response (KB-3-1) -0.849% | max response (NIH3T3) -4.16%

CCC(COC)n1nnc2c(Nc3ccc(OC)cc3C)nc(C)cc21 (stereo not given)
inactive: max response (HEK293) -7.21% | max response (HaCat) -0.414% | max response (KB-3-1) 6.85% | max response (NIH3T3) 2.01%

Cc1cc(C)c(CNC(=O)c2cc(-c3ccc(CN4CCOCC4)cc3)cc3c2cnn3C2CCCC2)c(=O)[nH]1
inactive: outcome (HaCat) | max response (KB-3-1) 8.22% | max response (NIH3T3) -0.531%
active: Potency (HEK293) 14.8 µM

COc1ccc2c(OC)c3ccoc3nc2c1OC
inactive: max response (HEK293) -25.3% | max response (HaCat) -7.51% | max response (KB-3-1) 4.27% | max response (NIH3T3) -9.34%

CCC(CC)C(=O)Nc1sc2c(c1C#N)CCC(C(C)(C)CC)C2 (stereo not given)
active: Potency (HEK293) 23.1 µM
inactive: max response (HaCat) 1.75% | max response (KB-3-1) -9.22% | max response (NIH3T3) 3.55%

C=C1CC[C@H]2[C@@](C)(CCC(O)[C@@]2(C)CO)[C@@H]1CCC1=CCOC1=O (stereo not given in full)
inactive: max response (HEK293) 3.62% | max response (HaCat) -3.43% | max response (KB-3-1) -26.3% | max response (NIH3T3) -1.37%

CC(=O)O[C@@H]1CC(C)=C2[C@H]1[C@H](C)CC[C@H]2/C=C(\C)C(=O)O
inactive: max response (HEK293) -2.45% | max response (HaCat) -15.4% | max response (KB-3-1) 7.61% | max response (NIH3T3) -9.33%

C=C1C[C@]23C[C@H]1CC[C@H]2[C@@]12CC[C@H](O)[C@@](C)(C(=O)O1)[C@H]2[C@@H]3C(=O)O
inactive: max response (HEK293) -4.65% | max response (HaCat) -1.9% | max response (KB-3-1) 6.55% | max response (NIH3T3) 3.45%

O=C(O)Cc1ccc2oc(-c3ccc(NC(=O)/C=C/c4ccc(Br)cc4)c(F)c3)nc2c1
inactive: max response (HEK293) -7.74% | max response (HaCat) 2.81% | max response (KB-3-1) 0.378% | max response (NIH3T3) 1.97%

O=C(C(c1ccccc1)c1ccccc1)N1CCN(CC(O)COc2cccc3ncccc23)CC1 (stereo not given)
inactive: max response (HaCat) -24.2% | max response (KB-3-1) -28.1% | max response (NIH3T3) -26.9%
active: Potency (HEK293) 6.51 µM

CC(=O)OC1/C(C)=C/C(=O)C(OC(C)=O)C(C)(C)/C=C/C(C)C(=O)C2(OC(C)=O)CC(C)C(OC(=O)c3ccccc3)C12 (stereo not given)
inactive: max response (HEK293) -22.9% | max response (HaCat) -9.17% | outcome (KB-3-1) | max response (NIH3T3) -16.3%

CCC(O)(C(=O)OCc1ccccc1NC(=O)CCC(=O)O)C(C)O (stereo not given)
inactive: max response (HEK293) -0.446% | max response (HaCat) -3.62% | outcome (KB-3-1) | max response (NIH3T3) -2.36%

CC1OC(OC2C(OC3C(O[C@H]4CC[C@@]5(C)C(CC[C@]6(C)C5C(=O)C=C5C7CC(C)(C)CC(O)[C@]7(C)CC[C@]56C)C4(C)C)OC(C(=O)O)C(O)C3O)OCC(O)C2O)C(O)C(O)C1O (stereo not given in full)
inactive: max response (HEK293) 2.13% | max response (HaCat) -1.72% | max response (KB-3-1) -2.68% | max response (NIH3T3) -3.29%

C[C@@H]1CC[C@]2(C(=O)O[C@@H]3O[C@H](CO)[C@@H](O)[C@H](O)[C@H]3O)CC[C@]3(C)C(=CCC4[C@@]5(C)C[C@@H](O)[C@H](O)[C@@](C)(C(=O)O[C@H]6[C@H](O)C[C@@]7(C)C(CC[C@]8(C)C7CC=C7[C@H]9[C@](C(=O)O[C@@H]%10O[C@H](CO)[C@@H](O)[C@H](O)[C@H]%10O)(CC[C@@H](C)[C@@]9(C)O)CC[C@]78C)[C@@]6(CO)C(=O)O)C5CC[C@]43C)[C@@H]2[C@]1(C)O (stereo not given in full)
inactive: max response (HEK293) -9.28% | max response (HaCat) -16.1% | outcome (KB-3-1) | max response (NIH3T3) 4.48%

C[C@@H]1CC[C@]2(C(=O)OC3OC(CO)C(O)C(O)C3O)CC[C@]3(C)C(=CCC4[C@@]5(C)CC[C@H](O)[C@](C)(C(=O)O)C5CC[C@]43C)C2[C@]1(C)O (stereo not given in full)
inactive: max response (HEK293) -6.18% | max response (HaCat) -8.63% | max response (KB-3-1) 4.37% | max response (NIH3T3) -0.137%

CCCC(=O)C1CCN(c2ncnc3c2CN(C(=O)c2ccc(-c4ccccc4)cc2)CC3)CC1
inactive: max response (HaCat) -5.72% | max response (KB-3-1) -16.8% | max response (NIH3T3) -13.2%
active: Potency (HEK293) 18.4 µM

O=C(O)C(O[C@@H]1O[C@H](CO[C@@H]2O[C@H](CO)[C@@H](O)[C@H](O)[C@H]2O)[C@@H](O)[C@H](O)[C@H]1O)c1ccccc1 (stereo not given in full)
inactive: max response (HEK293) -7.94% | max response (HaCat) -3.34% | max response (KB-3-1) 7.09% | max response (NIH3T3) 1.38%

CC1=CCC2C(C)(C)CCC[C@]2(C)[C@@]12CC[C@](C)(CC(=O)O)O2 (stereo not given in full)
inactive: max response (HEK293) -11.7% | max response (HaCat) -3.64% | max response (KB-3-1) -6.84% | max response (NIH3T3) -1.28%

C#CCN(Cc1cc2c(=O)n(C)c(CN3CCN(C)CC3)nc2cc1Cl)c1ccc(C(=O)NCc2cccnc2)cc1
inactive: max response (HEK293) -130% | max response (NIH3T3) -114%
active: Potency (HaCat) 0.0073 µM | Potency (KB-3-1) 0.0411 µM

CC(C)[C@H]1CC[C@@]2(O)COC(=O)[C@H]2[C@@H]1/C=C(\CO)C(=O)O
inactive: max response (HEK293) 2.97% | max response (HaCat) -2.34% | max response (KB-3-1) 0.265% | max response (NIH3T3) -2.01%

COc1cc(O)c([C@@H](CC(=O)N2CC(C)CC(C)C2)c2ccc3c(c2)OCO3)c(OC)c1 (stereo not given in full)
inactive: max response (HEK293) -5.89% | max response (HaCat) -11.1% | max response (KB-3-1) -2.57% | max response (NIH3T3) -1.6%

CSc1ccc(C(=O)N[C@@H]2CCCC[C@@H]2NC(=O)CNC(=O)c2cc(C(F)(F)F)ccc2NC(=O)NC(C)C)cc1
inactive: max response (HEK293) -11.3% | max response (HaCat) -8.38% | max response (KB-3-1) -4.76% | max response (NIH3T3) 0.151%

O=C(/C=C\c1ccc(O)cc1)N[C@@H](Cc1ccc(O)cc1)C(=O)O
inactive: max response (HEK293) 1.95% | max response (HaCat) -12.4% | max response (KB-3-1) 1.07% | max response (NIH3T3) -0.22%

CC12CCC(OC3OC(CO)C(O)C(OC4OC(CO)C(O)C(O)C4O)C3O)CC1=CCC1C2CCC2(C)/C(=C3/COC(=O)C3)CCC12O (stereo not given)
inactive: max response (HEK293) 0.267% | outcome (HaCat) | max response (KB-3-1) -7.93% | max response (NIH3T3) -3.87%

Cc1cc(N2CCN([C@@H]3CN[C@H](C(=O)N4CCSC4)C3)CC2)n(-c2ccccc2)n1
inactive: max response (HEK293) -23.9% | max response (HaCat) -10.6% | max response (KB-3-1) -12.3% | max response (NIH3T3) -22.8%

COC(=O)C1=COC(OC2OC(CO)C(O)C(O)C2O)C2C1C=CC2(O)CO (stereo not given)
inactive: max response (HEK293) -11.3% | max response (HaCat) -21.5% | outcome (KB-3-1) | max response (NIH3T3) 3.54%

CC(=O)N1CCc2ccc(O)c(OC3OC(COC4OCC(O)(CO)C4O)C(O)C(O)C3O)c2C1Cc1ccc(O)cc1 (stereo not given)
inactive: max response (HEK293) -5.03% | max response (HaCat) -0.476% | max response (KB-3-1) 3.16% | max response (NIH3T3) -4.18%

C/C1=C\CCC(C)CCO[C@@H]2O[C@H](CO[C@@H]3OC[C@H](O)[C@H](O)[C@H]3OC1=O)[C@@H](O)[C@H](O)[C@H]2O (stereo not given in full)
inactive: max response (HEK293) 2.77% | max response (HaCat) -12.1% | outcome (KB-3-1) | max response (NIH3T3) -2.67%

C=CC/C=C\C/C=C\CCCCCCCc1cccc(O)c1C(=O)O
inactive: max response (HEK293) -5.53% | max response (HaCat) 3.56% | max response (KB-3-1) 4.36% | max response (NIH3T3) -1.27%

Nc1ccc(-c2cccc3c(=O)cc(N4CCOCC4)oc23)cc1
active: Potency (HEK293) 7.31 µM | Potency (HaCat) 6.51 µM | Potency (KB-3-1) 20.6 µM | Potency (NIH3T3) 8.2 µM

CC1(C)CCC2(C(=O)OC3OCC(O)C(O)C3O)CCC3(C)C(=CCC4C5(C)CC(O)C(OC6OC(COC7OCC(O)C(O)C7O)C(O)C(O)C6O)C(C)(C)C5CCC43C)C2C1 (stereo not given)
inactive: max response (HEK293) -7.77% | max response (HaCat) 2.92% | outcome (KB-3-1) | max response (NIH3T3) -1.51%

C/C=C/C=C/C(=O)N1CC[C@]23c4ccccc4N[C@H]4N(C)c5cccc6c5[C@@]42CCN([C@H]6C2OC2(C)C)[C@H]13 (stereo not given in full)
inactive: max response (HEK293) -2.78% | max response (HaCat) -7.02% | max response (KB-3-1) 9.01% | max response (NIH3T3) 3.9%

CCn1cc(NC(=S)Nc2cc(Cl)ccc2OC)c(C(N)=O)n1
inactive: max response (HEK293) -2.95% | max response (HaCat) -0.793% | outcome (KB-3-1) | max response (NIH3T3) -1.95%
